Counter-ions that a name gives are not always drawn. ± gives the standard deviation of the averaged measurements.
Tests used:
[1] = test system: Saccharomyces cerevisiae BY4741 SeMeCo community; experiment: mean cell size (pixel area) (pixels); higher = larger cells; conditions: 10 µM; 24 h; SM minimal medium
Outline: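 A fluorescent Saccharomyces cerevisiae BY4741 community carrying four plasmids was used, with each plasmid complementing one auxotrophy and bearing a fluorescent marker. An overnight preculture at OD600 = 1.0 was diluted to OD600 = 0.3, and 70 µl went into 384-well plates acoustically predosed with drug (final 10 µM) in SM medium for 24 h. After paraformaldehyde fixation, cells were imaged by automated confocal microscopy and analysed in Harmony, giving the mean cell pixel area per well. Each value is the average of 3 replicates. Same SeMeCo high-content imaging drug screen: Selleck FDA-approved drugs at 10 µM, 24 h in SM medium, 384-well plates, 3 replicates.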

[2] = test system: Saccharomyces cerevisiae BY4741 SeMeCo community; experiment: z-score of prototroph abundance vs DMSO median; higher = larger share of this subpopulation than in DMSO controls; conditions: 10 µM; 24 h; SM minimal medium; subpopulation (auxotrophy): Prototroph
Outline: (§1)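 Cells of a Saccharomyces cerevisiae BY4741 community, carrying four plasmids that each restored one auxotrophy and encoded a distinct fluorescent protein, were pre-grown overnight to OD600 1.0 and diluted to 0.3. A 70 µl volume was added to 384-well plates acoustically predosed with library drugs (10 µM final) and grown 24 h in minimal SM medium. After paraformaldehyde fixation, automated confocal microscopy was used, with single-auxotroph fluorescent strains for thresholds and autofluorescence correction. The abundance of each subpopulation was scored as a z-score against the vehicle-well median.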

[3] = test system: Saccharomyces cerevisiae BY4741 SeMeCo community; experiment: z-score of subpopulation abundance vs DMSO median, subpopulation auxotrophic for M; higher = larger share of this subpopulation than in DMSO controls; conditions: 10 µM; 24 h; SM minimal medium; subpopulation (auxotrophy): M
Outline: as §1

[4] = test system: Saccharomyces cerevisiae BY4741 SeMeCo community; experiment: z-score of subpopulation abundance vs DMSO median, subpopulation auxotrophic for L; higher = larger share of this subpopulation than in DMSO controls; conditions: 10 µM; 24 h; SM minimal medium; subpopulation (auxotrophy): L
Outline: as §1

[5] = test system: Saccharomyces cerevisiae BY4741 SeMeCo community; experiment: z-score of subpopulation abundance vs DMSO median, subpopulation auxotrophic for U; higher = larger share of this subpopulation than in DMSO controls; conditions: 10 µM; 24 h; SM minimal medium; subpopulation (auxotrophy): U
Outline: as §1

[6] = test system: Saccharomyces cerevisiae BY4741 SeMeCo community; experiment: z-score of subpopulation abundance vs DMSO median, subpopulation auxotrophic for H; higher = larger share of this subpopulation than in DMSO controls; conditions: 10 µM; 24 h; SM minimal medium; subpopulation (auxotrophy): H
Outline: as §1

[7] = test system: Saccharomyces cerevisiae BY4741 SeMeCo community; experiment: z-score of subpopulation abundance vs DMSO median, subpopulation auxotrophic for LU; higher = larger share of this subpopulation than in DMSO controls; conditions: 10 µM; 24 h; SM minimal medium; subpopulation (auxotrophy): LU
Outline: as §1

[8] = test system: Saccharomyces cerevisiae BY4741 SeMeCo community; experiment: z-score of subpopulation abundance vs DMSO median, subpopulation auxotrophic for LM; higher = larger share of this subpopulation than in DMSO controls; conditions: 10 µM; 24 h; SM minimal medium; subpopulation (auxotrophy): LM
Outline: as §1

[9] = test system: Saccharomyces cerevisiae BY4741 SeMeCo community; experiment: z-score of subpopulation abundance vs DMSO median, subpopulation auxotrophic for HM; higher = larger share of this subpopulation than in DMSO controls; conditions: 10 µM; 24 h; SM minimal medium; subpopulation (auxotrophy): HM
Outline: as §1

[10] = test system: Saccharomyces cerevisiae BY4741 SeMeCo community; experiment: z-score of subpopulation abundance vs DMSO median, subpopulation auxotrophic for HU; higher = larger share of this subpopulation than in DMSO controls; conditions: 10 µM; 24 h; SM minimal medium; subpopulation (auxotrophy): HU
Outline: as §1

[11] = test system: Saccharomyces cerevisiae BY4741 SeMeCo community; experiment: z-score of subpopulation abundance vs DMSO median, subpopulation auxotrophic for UM; higher = larger share of this subpopulation than in DMSO controls; conditions: 10 µM; 24 h; SM minimal medium; subpopulation (auxotrophy): UM
Outline: as §1

[12] = test system: Saccharomyces cerevisiae BY4741 SeMeCo community; experiment: z-score of subpopulation abundance vs DMSO median, subpopulation auxotrophic for HL; higher = larger share of this subpopulation than in DMSO controls; conditions: 10 µM; 24 h; SM minimal medium; subpopulation (auxotrophy): HL
Outline: as §1

[13] = test system: Saccharomyces cerevisiae BY4741 SeMeCo community; experiment: z-score of subpopulation abundance vs DMSO median, subpopulation auxotrophic for HLU; higher = larger share of this subpopulation than in DMSO controls; conditions: 10 µM; 24 h; SM minimal medium; subpopulation (auxotrophy): HLU
Outline: as §1

[14] = test system: Saccharomyces cerevisiae BY4741 SeMeCo community; experiment: z-score of subpopulation abundance vs DMSO median, subpopulation auxotrophic for HLM; higher = larger share of this subpopulation than in DMSO controls; conditions: 10 µM; 24 h; SM minimal medium; subpopulation (auxotrophy): HLM
Outline: as §1

[15] = test system: Saccharomyces cerevisiae BY4741 SeMeCo community; experiment: z-score of subpopulation abundance vs DMSO median, subpopulation auxotrophic for HUM; higher = larger share of this subpopulation than in DMSO controls; conditions: 10 µM; 24 h; SM minimal medium; subpopulation (auxotrophy): HUM
Outline: as §1

[16] = test system: Saccharomyces cerevisiae BY4741 SeMeCo community; experiment: z-score of subpopulation abundance vs DMSO median, subpopulation auxotrophic for LUM; higher = larger share of this subpopulation than in DMSO controls; conditions: 10 µM; 24 h; SM minimal medium; subpopulation (auxotrophy): LUM
Outline: as §1

[17] = test system: Saccharomyces cerevisiae BY4741 SeMeCo community; experiment: z-score of subpopulation abundance vs DMSO median, subpopulation auxotrophic for HLUM; higher = larger share of this subpopulation than in DMSO controls; conditions: 10 µM; 24 h; SM minimal medium; subpopulation (auxotrophy): HLUM
Outline: as §1

Structure (SMILES) | mean cell size [1] | z-score of prototroph abundance [2] | z-score of subpopulation abundance [3] | z-score of subpopulation abundance [4] | z-score of subpopulation abundance [5] | z-score of subpopulation abundance [6] | z-score of subpopulation abundance [7] | z-score of subpopulation abundance [8] | z-score of subpopulation abundance [9] | z-score of subpopulation abundance [10] | z-score of subpopulation abundance [11] | z-score of subpopulation abundance [12] | z-score of subpopulation abundance [13] | z-score of subpopulation abundance [14] | z-score of subpopulation abundance [15] | z-score of subpopulation abundance [16] | z-score of subpopulation abundance [17]
CC(=O)Oc1ccccc1C(=O)O [Aspirin] | 12.5 ± 0.23 | -0.19 | 1.14 | -0.15 | -0.25 | 0.67 | 0.01 | 0.16 | -0.38 | -0.71 | -0.21 | 0.18 | -0.85 | 0.21 | -0.14 | -0.25 | –
CN(C)CCC=C1c2ccccc2CCc2ccccc21 [Amitriptyline HCl] | 12.3 ± 0.27 | – | 0.09 | -0.56 | -0.21 | -0.87 | -1.69 | -0.17 | -0.99 | -0.28 | -0.92 | – | -1.03 | -1.26 | -0.75 | -0.91 | –
COC(=O)C1=C(C)NC(C)=C(C(=O)OCCN2CCN(C(c3ccccc3)c3ccccc3)CC2)C1c1cccc([N+](=O)[O-])c1 (stereo unspecified) [Manidipine] | 12 ± 0.18 | -1.43 | 1.78 | 0.96 | -1.02 | 2.53 | -1.04 | 2.53 | 2.14 | – | -0.6 | 2.76 | 1.73 | 0.64 | 2.11 | 0.72 | –
C1CCN2C[C@@H]3C[C@@H](CN4CCCC[C@@H]34)[C@H]2C1 [(-)-Sparteine Sulfate] | 12.2 ± 0.3 | 0.31 | -0.03 | -0.01 | – | 1.38 | -0.85 | -0.13 | – | -0.03 | 0.01 | 1.4 | -0.52 | -0.86 | 0.1 | -0.1 | -0.92
Clc1ccc(CSC(Cn2ccnc2)c2ccc(Cl)cc2Cl)cc1 (stereo unspecified) [Sulconazole Nitrate] | 12.1 ± 0.16 | -9.61 | -2.96 | -0.34 | 1.17 | 22 | -2.59 | -2.53 | – | 14.1 | 5.19 | 11 | 7.54 | 24.7 | 6.12 | 0.84 | 10.5
CC(C)(O/N=C(\C(=O)N[C@@H]1C(=O)N2C(C(=O)[O-])=C(C[n+]3ccccc3)CS[C@H]12)c1csc(N)n1)C(=O)O [Ceftazidime] | 12 ± 0.14 | 0.11 | -0.44 | -0.23 | -0.24 | 0.63 | -0.93 | -0.09 | -0.26 | 0.43 | – | 0.02 | 0.34 | -0.39 | 0.14 | 0.05 | –
Cc1ccc2c(Cl)cc(Cl)c(O)c2n1 [Chlorquinaldol] | 14.5 ± 0.18 | -18.8 | 7.61 | 0.46 | -6.35 | 9.18 | -2.2 | 9.8 | – | 7.3 | -1.95 | 19.8 | 28.9 | 107 | 15.8 | – | 114
O=C(O)Cc1ccccc1Nc1c(Cl)cccc1Cl [Diclofenac acid] | 12.5 ± 0.047 | 1.03 | 0.23 | 0.08 | -0.61 | -1.45 | -0.18 | 0 | – | -1.1 | – | -0.51 | 0.15 | 0 | -1.34 | -0.28 | -0.07
Cn1c(=O)c2[nH]cnc2n(C)c1=O [Aminophylline] | 12.5 ± 0.19 | -0.44 | 0.43 | 0.83 | – | -0.41 | 1.06 | 0.92 | – | -0.5 | 0.33 | 0.54 | -0.5 | -0.27 | 0.11 | 0.29 | -0.29
Cc1cc(NS(=O)(=O)c2ccc(N)cc2)no1 [Sulfamethoxazole] | 12.4 ± 0.24 | -0.28 | 0.51 | 0.5 | – | -0.46 | 0.02 | 0.08 | 0.18 | -0.16 | 0.65 | 0.5 | 1.04 | -0.58 | -0.13 | -0.02 | –
O=C(Nc1cccc(C2=NCCN2)c1)Nc1cccc(C2=NCCN2)c1 [Imidocarb dipropionate] | 12.1 ± 0.27 | 0.72 | -1.19 | -0.04 | 0.07 | -0.78 | 0.44 | -0.28 | – | 0.05 | – | -0.57 | 0.17 | -0.49 | -0.49 | – | 0.13
CNC1CCCN(c2c(F)cc3c(=O)c(C(=O)O)cn(C4CC4)c3c2OC)C1 (stereo unspecified) [Balofloxacin] | 12.32 ± 0.029 | – | 0.44 | -0.33 | 0.18 | -0.4 | -0.04 | -0.13 | -0.09 | 0.32 | 0.59 | -0.7 | -0.57 | -0.9 | 0.67 | 0.17 | –
CCCCNC(=O)NS(=O)(=O)c1ccc(C)cc1 [Tolbutamide] | 12.5 ± 0.33 | 0.43 | -0.57 | -0.55 | 0.61 | – | -1.03 | -0.86 | – | -0.31 | -0.16 | -0.54 | -0.37 | -0.11 | -0.36 | -1 | 0.19
O=C(O[C@@H]1C[C@@H]2C[C@H]3C[C@H](C1)N2CC3=O)c1c[nH]c2ccccc12 [Dolasetron Mesylate] | 12.18 ± 0.11 | -0.86 | 0.81 | -0.52 | 0.89 | -0.55 | 1.19 | 0.31 | – | 0.7 | 1.07 | 0 | 0.01 | 0.35 | 0.41 | 0.21 | -0.07
